Compounds with a hit are over-represented: about 2.2% of the library has one in this group of screens.
KLF5 inh = KLF5 expression inhibitors, primary screen, DLD-1 cells, luminescence; inhibition, % at 5 µM; AID 1700, 2009; DLD-1 KLF5 promoter-luciferase reporter; 290,000 tested, 0.23% active;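 active = inhibition above a per-plate limit of that plate's mean compound inhibition plus 3 SD, cut at about 60% in these data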;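 also: higher means less KLF5 promoter-driven luciferase light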
Ba/F3 V617F tox = reduced viability of JAK2V617F-dependent Ba/F3 cells, primary screen, JAK2V617F inhibitor project, cell-based, Ba/F3 EpoR-JAK2V617F, luminescence. inhibition, % at 5.6 µM. 220,000 tested, 1.1% active. ATP luminescence;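 active = inhibition above the campaign mean plus 3 SD over all tested compounds, cut at about 24% in these data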;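 also: cytokine-independent growth of Ba/F3 cells driven by EpoR plus mutant JAK2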
APP 5UTR inh = inhibitors of APP translation via 5'UTR reporter, primary screen, APP 5'UTR luciferase, SH-SY5Y cells. SH-SY5Y APP 5'UTR-luciferase reporter, luminescence. inhibition, % at 2 µM. 190,000 tested, 0.82% active. AID 1285, 2008;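 active = inhibition above a set limit, derived from the sample mean plus 3 SD, cut at about 45% in these data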
IEC-6 cytotox = cytotoxicity in IEC-6 intestinal epithelial cells, primary screen, cytotoxicity control for KLF5 inhibitor project, cell-based, luminescence | IEC-6 cytotoxicity, luminescence viability | inhibition, % at 5 µM | 290,000 tested, 0.78% active | AID 1825, 2009
BaF3 tox = parental Ba/F3 cell viability inhibition, counter-screen for JAK2V617F inhibitor project, murine pro-B, CellTiter-Glo luminescence; CellTiter-Glo ATP luminescence; inhibition, % at 5.6 µM; 220,000 tested, 1.1% active;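 active = inhibition above a per-campaign cutoff, the mean inhibition of all tested compounds plus 3 SD, cut at about 27% in these data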
aSyn UTR inh = MLPCN primary screen, SNCA 5' untranslated region. inhibition, % (tested at 7.5 µM). AID 1813, 2009. 300,000 tested, 0.82% active. alpha-synuclein 5'UTR reporter, inhibitor activity; in the data active = inhibition above about 60%;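 also: H4 neuroglioblastoma cells stably carrying SNCA 5'UTR luciferase fusion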
IEC-6 tox confirm = cytotoxic compounds in IEC-6 epithelial cells, confirmation, cytotoxicity control, cell-based, luminescence. shares compounds with IEC-6 cytotox. IEC-6 rat intestinal epithelial viability. inhibition, % at 5 µM. 1,900 tested, 63% active. AID 1907, 2009
Numbers stand for hits; 0 = inactive; ? = inconclusive; - = no result given. Rule as the data show it, unless noted: active = inhibition above about 22%; inactive = the rest.

SMILES | KLF5 inh | Ba/F3 V617F tox | APP 5UTR inh | IEC-6 cytotox | BaF3 tox | aSyn UTR inh | IEC-6 tox confirm
CCCCN1/C(=C/c2ccc3ccccc3[n+]2CC)Sc2ccccc21 | 0 | 101.0 | 0 | 41.6 | 80.4 | 80.2 | 0
CN(Cc1cn(C)nc1-c1ccc(Oc2ccccc2)cc1)CC1COCCO1 (stereo not given) | 0 | 98.1 | 0 | 77.1 | 102.2 | 0 | 0
CCCN1CCN(CCCNC(=O)c2cc3c(s2)-c2c(C)cccc2OC3)CC1 | 0 | - | - | 0 | - | 0 | -
Fc1cccc(/C=N/Nc2nncc3ccccc23)c1 | 0 | - | - | 0 | - | 0 | -
Cc1ccccc1NC(=O)CSc1nc2scc(C)c2c(=O)[nH]1 | 0 | - | - | 37 | - | 0 | 0
CC1Cc2ccccc2N1C(=O)c1cc2cccnc2n(C)c1=O (stereo not given) | - | - | - | - | - | 0 | -
COc1cccc(NC(=O)COC(=O)c2ccccc2SCC(=O)N2CCCC2)c1 | - | - | - | - | - | 0 | -
CCOc1ccc(OCCn2nnc3ccccc3c2=O)cc1 | 0 | 0 | 0 | 0 | 0 | 0 | -
CCc1ccc(-n2cc(-c3ccc(F)cc3)[n+]3c2SCCC3)cc1 | 0 | 83 | 0 | 28 | 74 | 0 | 26
Cc1cc(C)n(-c2nc3ccccc3c(=O)n2OCC(=O)OCc2ccccc2)n1 | 0 | 0 | 51.4 | 57.6 | 0 | 62.0 | 30.2
COc1ccccc1CN1CC(C(=O)NCCc2ncccc2C)CCC1=O (stereo not given) | 0 | - | - | 0 | - | 0 | -
O=C(NCC(c1cccs1)N1CCOCC1)c1ccc(Cl)s1 (stereo not given) | 0 | 74.1 | 60.7 | 72.0 | 68.6 | 0 | 49.1
CC1(C(=O)Oc2ccccc2)Cc2ccccc2C(=O)O1 (stereo not given) | 0 | 0 | 0 | 0 | 0 | 0 | -
N#C/C(=N/Nc1ccc(OC(F)(F)F)cc1)C(N)=S | 0 | 50 | - | 28 | 68 | 0 | 35
Cc1ccc(/C=C/C(=O)OCC(=O)Nc2cccc(S(=O)(=O)N(C)C)c2)o1 | 0 | 0 | 0 | 0 | 0 | 0 | -
CCC(=O)NC(c1ccc(C)cc1)c1ccc2cccnc2c1O (stereo not given) | 73 | - | - | 61 | - | 81 | 82
COc1ccc(Nc2nnc(SCc3cn4c(C)cccc4n3)s2)cc1 | 0 | 0 | 0 | 22.2 | 0 | 0 | 0
COc1ccc2oc(C(=O)Nc3ccc(N4CCOCC4)cc3)c(C)c2c1 | - | - | - | - | - | 0 | -
O=c1[nH]c(C2CCCN(S(=O)(=O)c3ccccc3)C2)nc2c1nnn2Cc1cccc(Cl)c1 (stereo not given) | 0 | - | - | 0 | - | 0 | -
COC(=O)C1(C)CN(S(=O)(=O)c2ccc(C)cc2)c2cc(OC)ccc2C1=O (stereo not given) | 0 | 0 | 0 | 0 | 0 | 0 | -
CCc1ccc(C(O)(CC(C)C)C(CN2CCOCC2)c2ccccc2)cc1 (stereo not given) | 0 | - | - | 0 | - | ? | -
Clc1ccc(C2Nc3cccc4cccc(c34)N2)cc1Cl | 0 | - | - | 0 | - | 0 | -
Cc1cccc(N(C(=O)CNC(=O)c2ccco2)C(C(=O)NC2CCCC2)c2cccnc2)c1C (stereo not given) | 0 | - | - | 0 | - | 0 | -
O=C1CC2(CCCC2)Oc2ccc(F)cc21 | - | - | - | - | - | 0 | -
C1=Nc2c(Nc3ccccc3)ncnc2Oc2ccccc21 | 0 | 0 | 0 | 53 | 0 | 0 | 33
SMILES | KLF5 inh | Ba/F3 V617F tox | APP 5UTR inh | IEC-6 cytotox | BaF3 tox | aSyn UTR inh | IEC-6 tox confirm
Cc1ccc(NC(=O)N2CCCC2C(=O)Nc2c(C)cc(C)cc2C)cc1 (stereo not given) | 0 | - | - | 0 | - | 0 | -
O=C1Nc2ccccc2N(O)N1c1ccc(S(=O)(=O)N2CCCCCC2)cc1 | 0 | 0 | 0 | 0 | 0 | 0 | -
COc1ccc(-n2cc(-c3ccc(C)cc3)[n+]3c2SCC3)cc1 | 0 | 94 | 0 | 27 | 71 | 0 | 0
O=c1[nH]cc(O)c(=O)[nH]1 | 0 | 0 | - | 0 | 0 | 0 | -
COc1ccccc1N(Cc1ccccc1)S(=O)(=O)c1cccc(C(=O)Nc2cc(C)ccn2)c1 | 0 | - | - | 0 | - | 0 | -
Cc1ccc(S(=O)(=O)CCC(=O)N2CCN(c3ccc([N+](=O)[O-])cc3)CC2)cc1 | 0 | - | - | 0 | - | 0 | -
C=CCn1c(C)cc(C2=NNC(=Nc3ccc(C)cc3)SC2)c1C | 0 | 0 | 0 | 0 | 0 | 0 | -
CCN(CC)CCC(=O)Nc1cccc2c1C(=O)c1ccccc1C2=O | 0 | 85 | - | 26 | 68 | 0 | 24
Cc1cc(NC(c2ccc(Cl)cc2)c2ccc3cccnc3c2O)no1 (stereo not given) | 0 | 0 | 79 | 39 | 55 | 85 | 72
O=C(CC1(O)C(=O)N(C/C=C/c2ccccc2)c2ccccc21)c1ccccn1 (stereo not given) | 0 | 92.1 | 56.8 | 89.4 | 93.3 | 0 | 32.5
CCc1ccc(OCC(=O)NNC(=S)NC(=O)C2CC2)c(Br)c1 | 0 | - | - | 30 | - | - | 0
Cc1ccc2c(c1)C=CC(C)N2C(=O)c1ccccc1 (stereo not given) | 0 | 0 | 0 | 0 | 0 | 0 | -
Cc1ccc(C2NC(=O)c3ccccc3N2)s1 (stereo not given) | 0 | 83 | 0 | 73 | 80 | 0 | 0
Oc1c(C(Nc2ccccn2)c2ccccn2)ccc2cccnc12 (stereo not given) | 0 | 0 | 0 | 0 | 0 | 0 | -
Cc1cccc(/C=N\NC(=O)c2ccc(Cl)cc2)c1O | 0 | 0 | 0 | 23 | 0 | 0 | 51
CCc1sc(NC(=O)CCC(=O)O)nc1-c1cc2ccccc2oc1=O | 0 | 0 | 0 | 0 | 0 | 0 | -
COC(=O)c1c(C)oc2ccc(N(C(=O)c3ccncc3)S(=O)(=O)c3ccc(C)cc3)cc12 | 0 | 85.8 | 89.0 | 52.1 | 75.2 | 109.8 | 56.7
CC1c2cc3c(cc2CCN1C(=O)c1cccc(Cl)c1)OCCCO3 (stereo not given) | 0 | - | - | 25 | - | 0 | 0
COc1cc(OC)cc(C(=O)Oc2c(CN3CCOCC3)cc(Cl)c3cccnc23)c1 | 0 | 0 | - | 80.1 | 0 | 92.0 | 0
O=C(NC1CCCCC1)c1ccc([N+](=O)[O-])o1 | 0 | - | - | 68 | - | 0 | 0
Cc1ccccc1N1CCN(C2CCCN(C(=O)c3csc(C(C)C)n3)C2)CC1 (stereo not given) | 0 | - | - | 0 | - | 0 | -
O=[N+]([O-])c1ccc(C[n+]2cc(-c3ccccc3)n3c2CCCCC3)cc1 | 0 | 0 | 0 | 0 | 0 | 0 | -
Cc1ccc(NS(=O)(=O)c2ccc(Cl)c(C(=O)Nc3ccccc3-c3nc4ccccc4[nH]3)c2)cc1C | 0 | 0 | 0 | 0 | 0 | 0 | -
O=C(Nc1ccc(Cl)cn1)c1cccc(F)c1 | 0 | 0 | 0 | 22.7 | 0 | 0 | 33.0
COc1ccccc1CNC(=O)c1ccc(OC(F)F)c(OC)c1 | 0 | 0 | 0 | 35 | 0 | 0 | 0
COc1ccccc1C(=O)Nc1ccnn1C1CCN(C/C=C/c2ccc(F)cc2)CC1 | 0 | - | - | 0 | - | 0 | -
CCCCc1ccc(S(=O)(=O)NCCc2ccncc2)cc1 | 0 | 0 | 0 | 0 | 0 | 0 | -
Cc1ccccc1OCCN1C(=O)C(=O)c2cccc(C)c21 | 0 | 0 | - | 0 | 0 | 0 | -
Cc1ccc(Cl)cc1N1CCN(C(=S)NCCc2ccccc2)CC1 | 0 | 0 | 0 | 0 | 0 | 0 | -
Cc1cc(NS(=O)(=O)c2ccc(NC(=S)NC(=O)c3ccccc3)cc2)no1 | 0 | 0 | 0 | 63 | 0 | 0 | 23
